# Screening data as filed in PubChem BioAssay.
# IL1B secr inh: inflammasome signaling inhibition, IL-1 beta readout. THP-1 LPS/ATP IL-1B secretion, AlphaLISA, 16 h; stronger effect = lower value. activity change, % at 57.5 µM. actives 4.7% (n = 360,000). AID 743279; in the data active = activity change below about -50%; inconclusive = mostly about -30% to -49%; also: % is scaled to controls: 0 for no effect and ±100 for the full control effect
#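 Secreted IL-1B measured by AlphaLISA bead assay after 16 h compound exposure of THP-1 cells; compounds (final up to 57.5 uM) added 1 h before LPS (250 ng/mL) and ATP (1.25 mM) stimulation; lower signal means less secretion.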
# TGFb inhibitor: TGF-b pathway inhibition; HepG2 CAGA-GFP TGF-b/SMAD3 reporter, GFP fluorescence, 18 h; TGF-beta stimulated, 500 pg/mL final; Potency, µM (titrated, usually from 46.1 µM), without a hit: at the top dose activity, negative = inhibition, most hits filed as inhibitors; actives 1.2% (n = 410,000); AID 588855; also: potency is read from the fitted curve at half-maximal effect; % is scaled to controls: 0 for no effect and ±100 for the full control effect; nearly all actives have a fitted effect of over 65% in size
#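 Cell-based qHTS in HEPG2 carrying a CAGA-GFP Smad reporter; compounds added before 500 pg/mL final TGF-beta, 18 h incubation at 37 degrees C, GFP fluorescence quantified per cell by imaging cytometry.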
# HepG2 viability: counter-screen for TGF-b inhibitors: cytotoxicity in HepG2 cells | HepG2 CAGA-GFP viability, ATP luminescence, 18 h | Potency, µM (top dose mostly 46.1 µM), for inactives: at the highest dose activity change, negative = cytotoxicity, actives largely listed as cytotoxic | AID 588856 | actives 0.76% (n = 410,000); also: potency is read from the fitted curve at half-maximal effect
#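 CellTiter-Glo luminescence gave cytotoxicity after 18 hours at 37 degrees C. The cells were HepG2 CAGA-GFP in 1% FBS DMEM, stimulated with 500 pg/mL TGF-beta after compound addition. %Activity was normalised to no-cell wells (complete cell-killing) and DMSO (no toxicity), and curves were fitted and classified.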
# ATXN2 expr inh: inhibitors of ATXN2 expression. actives 0.72% (n = 360,000). Potency, µM (top dose mostly 57 µM), inactives show top-dose activity change, negative = inhibition, actives largely listed as inhibitors. HEK-293 ATXN2-luciferase reporter, luminescence, 24 h; also: potency is read from the fitted curve at half-maximal effect; % is scaled to controls: 0 for no effect and ±100 for the full control effect; nearly all actives have a fitted effect of over 55% in size
#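 qHTS (up to 57 uM final) was run with 24 h compound exposure of reporter cells at 37 °C. Each well was multiplexed: SteadyGlo luminescence measured ATXN2-luciferase expression after a fluorogenic Gly-Phe-AFC viability readout (25 uM final).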
# ATXN viability: reduces viability in counter-screen for ATXN expression inhibitors. S2 cells (HEK-293 line with an ATXN2-luciferase reporter) viability, CellTiter-Fluor protease fluorescence, 24 h. actives 0.49% (n = 400,000). Potency, µM (titrated, usually from 56.7 µM), actives largely listed as cytotoxic; also: potency is read from the fitted curve at half-maximal effect; nearly all actives have a fitted effect of over 40% in size
# Numbers without * were called inactive; i = inactive; ? = inconclusive; / = no result given; [ ] = another dose, or the depositor's remark. This is a sample that favours compounds with a hit; in the whole collection about 5.7% have one here. Unless noted, calls follow the shape of the dose curve; as a rule, active = well fitted curve in the direction sought with a large enough effect; inconclusive = small, poorly fitted or top-dose-only effect, or another doubt; inactive = no such curve, though single readings can be large; an effect the other way counts as inactive or inconclusive.
SMILES,IL1B secr inh,TGFb inhibitor,HepG2 viability,ATXN2 expr inh,ATXN viability
COc1cccc(-c2cc(C(F)(F)F)n3nc(C(=O)N4CCCCC4c4cccnc4)cc3n2)c1 (centres undefined),-72*,-29%,-22%,?,?
CCOC(=O)c1c(C)oc2nc(C)nc(NCc3cccc(OC)c3)c12,/,1%,-3%,-1%,i
O=C1CC(c2ccccc2)CC2=C1C=Nc1ccccc1N2 (centres undefined),-97*,-16%,-32%,?,i
COc1ccc(-c2cc3ccc(O)c(CN4CCCCC4C)c3oc2=O)cc1OC (centres undefined),/,2%,7%,9%,/
COc1ccc(Cl)cc1Nc1nc(N)c2ccccc2n1,-89*,-24%,-17%,10%,i
CN1CCN(CC(=O)Nc2cc(N(C)C)nc3ccccc23)CC1,-62*,10%,5%,?,?
COc1ccc(C2=NN(C(=O)CSc3ncccn3)C(c3ccc(C)cc3)C2)cc1 (centres undefined),-1,?,-23%,-9%,i
CC(C)(C)c1ccc(C(=O)C[n+]2cccc(Br)c2)cc1,/,-13%,-21%,/,/
COc1ccccc1OCCNC(=O)/C=C/c1ccc([N+](=O)[O-])cc1,11,-23%,-7%,-5%,i
CC(C)C1N=C(c2ccc3c(c2)OCO3)CC(c2ccccc2O)N1 (centres undefined),-19,?,-65%,?,28µM*
CCc1nc2ccc(C(=O)Nc3ccc4c(c3)OCC(=O)N4)cn2c1N(CC)CCOC,-23,-2%,-21%,11%,i
O=C1Nc2c(Cl)cc(Cl)cc2C1=O,-93*,?,-55%,-15%,i
COC(=O)c1ccc2nc(C3CCCCC3)c(Cc3ccccc3C(F)(F)F)n2c1,-17,22µM*,-105%,?,?
C=C(C)C(O)CC/C(C)=C/Cc1c(O)ccc(C(=O)/C=C/c2ccc(O)cc2)c1O (centres undefined),-87*,?,-49%,?,?
Cc1ccc(-c2nc(-c3ccncc3)no2)cc1,-3,0%,-28%,55%,i
CCOCCCNCc1cc(Br)ccc1OCc1ccccc1,-60*,-3%,11%,-2%,i
O=C(C[n+]1cccc(Cl)c1)c1ccc(O)c(O)c1,/,6%,6%,/,/
O=C(Nc1ccc(N2CCOCC2)c(S(=O)(=O)Nc2ccc(Cl)cc2)c1)c1ccc(=O)[nH]n1,-56*,-4%,-26%,?,?
Oc1ccc(C[C@@H](CN2CCC[C@@H]2CN2C(=S)NC[C@@H]2Cc2ccccc2)N2C[C@H](Cc3ccccc3)N(CCc3ccccc3)C2=S)cc1,-17,-6%,-51%,-12%,?
O=C(Nc1c(C(=O)N2CCN(c3ccccc3)CC2)oc2ccccc12)c1ccc(Br)o1,/,-26%,1%,/,/
CC(C(=O)NC1C=CS(=O)(=O)C1)N1C(=O)/C(=C/c2cccc(Cl)c2)SC1=S (centres undefined),-68*,-18%,-15%,-1%,i
CCN(CC)CCNC(=O)c1ccc(NC(=O)c2ccc(Cl)c(S(=O)(=O)N3CCCCCC3)c2)cc1,-104*,?,-78%,?,i
COc1ccc(S(=O)(=O)Nc2ccc3c(c2)sc(=O)n3C)cc1Cl,/,?,-35%,/,/
CC(C)CCNC(=O)CN1C(=O)CSc2ccc(S(=O)(=O)N3CCC(C)CC3)cc21,/,0%,-15%,/,/
Cc1ccccc1OCC(=O)Nc1cc(-c2cccc(Br)c2)nn1-c1ccccc1,/,-1%,-2%,7%,i
SMILES,IL1B secr inh,TGFb inhibitor,HepG2 viability,ATXN2 expr inh,ATXN viability
COc1cc(SC#N)ccc1N=Cc1c(C)[nH]n(-c2ccc(C)cc2C)c1=O,-97*,4%,-26%,-19%,i
COc1ccccc1C(=O)N1CCCC(c2nc(SCCN3CCOCC3)ncc2C)C1 (centres undefined),/,/,/,/,i
O=C1OC(c2cccs2)=N/C1=C\c1ccc(-c2cccc(Cl)c2)o1,26,2%,-22%,-14%,i
COC(c1ccc2c(c1)CN(C(=O)Cn1nc(C)c3ccccc3c1=O)CCO2)C1CCCCC1 (centres undefined),/,/,/,/,i
CC(C)Cc1ccc(CN2C(C(C)C)C(=O)N(Cc3cn(CCC4OCCO4)nn3)CCS2(=O)=O)cc1 (centres undefined),-56*,?,-20%,?,?
COc1ccc(-c2cn3c(n2)sc2cc(C(=O)NC4CCCc5ccccc54)ccc23)cc1 (centres undefined),/,-25%,-17%,/,/
O=C(CN1C(=O)S/C(=C\c2cccc(Cl)c2)C1=O)NC1C=CS(=O)(=O)C1 (centres undefined),-67*,7%,4%,8%,i
CCN(Cc1ccncc1)Cc1ccc2c(c1)CN(C(=O)c1ccc(OC)cc1)CCO2,/,/,/,/,i
COc1ccc(/C=C/C(=O)NCCCc2ccccc2)cc1,8,-7%,-22%,0%,i
CCOc1ccc(-n2ccnc2SCC(=O)Nc2nc3ccc(C)cc3s2)cc1,/,2%,-4%,/,/
CC(C)(C)OC(=O)N[C@H]1CCCCCC=C[C@@H]2C[C@@]2(C(=O)NS(=O)(=O)C2CC2)NC(=O)[C@@H]2C[C@@H](OC(=O)N3Cc4cccc(F)c4C3)CN2C1=O,/,/,/,2%,/
CCCC(=O)NC(=S)Nc1ccc(NC(=O)c2cccs2)cc1,-10,17%,-17%,15%,i
NC(=O)c1sc2nc3c(cc2c1N)CCCCCC3,-97*,48%,30%,44%,?
O=C(N/N=C/c1ccc([N+](=O)[O-])s1)c1ccncc1,-98*,?,13µM*,?,i
COc1ccc(Nc2oc(COc3ccc(OC)cc3)nc2C#N)cc1,-14,-11%,-16%,14µM*,i
COc1c(C)cccc1C(=O)Nc1ccc(N2CCOCC2)c(Cl)c1,-69*,2%,-19%,69%,i
Cc1c(C)c2cccnc2c2ncccc12,-4,10µM*,-35%,?,?
O=C(O)C1CCN(Cc2cnn(-c3ccccc3)c2-n2cccc2)CC1,18,13%,-5%,3%,i
COc1ccccc1-c1ccc(C(=O)NCCN2CCOCC2)c(N2CCN(c3ccccc3F)CC2)n1,/,/,/,/,i
COc1cc2ncnc(Nc3ccc(F)c(Cl)c3)c2cc1NC(=O)C=CCN1CCCCC1,/,/,/,31µM*,/
Cc1nc2ccccn2c1-c1csc(Nc2cccc(O)c2)n1,-104*,?,2%,-8%,?
CNC(=O)c1cccc(-c2ccc3c(N4CCOC[C@H]4C)nc(N4CCOC[C@H]4C)nc3n2)c1,/,/,/,-32%,/
COc1ccc(-c2ccc(NC(=O)c3ccco3)cc2)nn1,-15,-11%,5µM*,?,i
Cc1cccc(NS(=O)(=O)c2cccc(C(=O)NCC3(N4CCCCC4)CCCCC3)c2)c1,-65*,8%,-42%,-5%,i
Oc1ccc(N2CCN(c3ncnc4sc(-c5ccccc5)cc34)CC2)cc1,-70*,-17%,-18%,?,i
CCCCN(Cc1ccccc1)C(=O)c1oc(=O)c2ccccc2c1-c1ccc(C)cc1,/,?,-27%,-2%,i
